{"source": "the supplement of paper PMC10515830", "details_in_all_cases": "10 µM; exposure time 6 h", "key": {"[1]": {"tested_on": "Danio rerio larvae (5 dpf)", "assay": "difference in excitability vs DMSO (percentage points); higher = more excitable than DMSO", "in_short": "(§1)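 Wild-type 5 dpf zebrafish larvae in 96-well plates were given 100 µL egg water containing library compound at 10 µM final for 6 h. After 3 h of exposure, plates at 28.5 ℃ were photographed every 6 s during a 3-h programme of moving lines and 100 ms, 400Hz tones. Z-LaP Tracker (a DeepLabCut model) quantified each behaviour, averaged over 48 larvae per compound. Values are the compound mean minus the DMSO-vehicle control, in percentage points.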"}, "[2]": {"tested_on": "Danio rerio larvae (5 dpf)", "assay": "difference in startle response vs DMSO (percentage points); higher = stronger startle than DMSO", "in_short": "as §1"}, "[3]": {"tested_on": "Danio rerio larvae (5 dpf)", "assay": "difference in activity during first hour vs DMSO (percentage points); higher = more activity than DMSO", "in_short": "as §1"}, "[4]": {"tested_on": "Danio rerio larvae (5 dpf)", "assay": "difference in habituation to acoustic stimuli vs DMSO (percentage points); higher = more habituation than DMSO", "in_short": "as §1"}, "[5]": {"tested_on": "Danio rerio larvae (5 dpf)", "assay": "difference in combined optomotor response to red, green and blue moving lines vs DMSO (percentage points); higher = stronger optomotor response than DMSO", "in_short": "as §1"}}, "note": "Where a name gives a salt, the structure may show the parent alone."}
{"smiles": "CS(=O)(=O)CCNCc1ccc(-c2ccc3ncnc(Nc4ccc(OCc5cccc(F)c5)c(Cl)c4)c3c2)o1", "note": "[Lapatinib]", "values": [{"measurement": "difference in excitability", "setting": "[1]", "result": -0.459}, {"measurement": "difference in startle response", "setting": "[2]", "result": 0.335}, {"measurement": "difference in activity during first hour", "setting": "[3]", "result": -8.64}, {"measurement": "difference in habituation to acoustic stimuli", "setting": "[4]", "result": -0.929}, {"measurement": "difference", "setting": "[5]", "result": 1.37}]}
{"smiles": "C[C@H](CS)C(=O)N1CCC[C@H]1C(=O)O", "note": "[Captopril]", "values": [{"measurement": "difference in excitability", "setting": "[1]", "result": 1.66}, {"measurement": "difference in startle response", "setting": "[2]", "result": -4.09}, {"measurement": "difference in activity during first hour", "setting": "[3]", "result": -5.55}, {"measurement": "difference in habituation to acoustic stimuli", "setting": "[4]", "result": -3.07}, {"measurement": "difference", "setting": "[5]", "result": 1.64}]}
{"smiles": "CC(C)(C)NC[C@H](O)COc1nsnc1N1CCOCC1", "note": "[Timolol (maleate)]", "values": [{"measurement": "difference in excitability", "setting": "[1]", "result": 6.66}, {"measurement": "difference in startle response", "setting": "[2]", "result": -3.72}, {"measurement": "difference in activity during first hour", "setting": "[3]", "result": 0.276}, {"measurement": "difference in habituation to acoustic stimuli", "setting": "[4]", "result": -0.906}, {"measurement": "difference", "setting": "[5]", "result": 6.47}]}
{"smiles": "CN1CCc2cccc3c2[C@H]1Cc1ccc(O)c(O)c1-3", "note": "[(-)-Apomorphine (hydrochloride hydrate)]", "values": [{"measurement": "difference in excitability", "setting": "[1]", "result": 19.8}, {"measurement": "difference in startle response", "setting": "[2]", "result": -2.6}, {"measurement": "difference in activity during first hour", "setting": "[3]", "result": -20.1}, {"measurement": "difference in habituation to acoustic stimuli", "setting": "[4]", "result": -5.47}, {"measurement": "difference", "setting": "[5]", "result": -13}]}
{"smiles": "Cc1c(O)c(=O)ccn1C", "note": "[Deferiprone]", "values": [{"measurement": "difference in excitability", "setting": "[1]", "result": 4.23}, {"measurement": "difference in startle response", "setting": "[2]", "result": -1.15}, {"measurement": "difference in activity during first hour", "setting": "[3]", "result": 8.16}, {"measurement": "difference in habituation to acoustic stimuli", "setting": "[4]", "result": -1.01}, {"measurement": "difference", "setting": "[5]", "result": 10.8}]}
{"smiles": "NCc1ccc(S(N)(=O)=O)cc1", "note": "[Mafenide]", "values": [{"measurement": "difference in excitability", "setting": "[1]", "result": 3.79}, {"measurement": "difference in startle response", "setting": "[2]", "result": 7.01}, {"measurement": "difference in activity during first hour", "setting": "[3]", "result": 4.01}, {"measurement": "difference in habituation to acoustic stimuli", "setting": "[4]", "result": 0.954}, {"measurement": "difference", "setting": "[5]", "result": 0.998}]}
{"smiles": "C=C1CC[C@H](O)C/C1=C/C=C1\\CCC[C@]2(C)[C@@H]([C@H](C)/C=C/[C@H](C)C(C)C)CC[C@@H]12", "note": "[Vitamin D2]", "values": [{"measurement": "difference in excitability", "setting": "[1]", "result": 3.72}, {"measurement": "difference in startle response", "setting": "[2]", "result": -5.12}, {"measurement": "difference in activity during first hour", "setting": "[3]", "result": 3.16}, {"measurement": "difference in habituation to acoustic stimuli", "setting": "[4]", "result": 2.67}, {"measurement": "difference", "setting": "[5]", "result": 8.48}]}
{"smiles": "CC[C@H](C)C(=O)O[C@H]1C[C@@H](C)C=C2C=C[C@H](C)[C@H](CC[C@@H]3C[C@@H](O)CC(=O)O3)[C@H]21", "note": "[Lovastatin]", "values": [{"measurement": "difference in excitability", "setting": "[1]", "result": 9.79}, {"measurement": "difference in startle response", "setting": "[2]", "result": 2.77}, {"measurement": "difference in activity during first hour", "setting": "[3]", "result": 7.75}, {"measurement": "difference in habituation to acoustic stimuli", "setting": "[4]", "result": -0.0098}, {"measurement": "difference", "setting": "[5]", "result": 1.09}]}
{"smiles": "O=C(O)c1ccc(-n2nc(-c3ccccc3O)nc2-c2ccccc2O)cc1", "note": "[Deferasirox]", "values": [{"measurement": "difference in excitability", "setting": "[1]", "result": 1.98}, {"measurement": "difference in startle response", "setting": "[2]", "result": -2.31}, {"measurement": "difference in activity during first hour", "setting": "[3]", "result": 17.7}, {"measurement": "difference in habituation to acoustic stimuli", "setting": "[4]", "result": 2.04}, {"measurement": "difference", "setting": "[5]", "result": 5.07}]}
{"smiles": "CC(=O)OCC[N+](C)(C)C", "note": "[Acetylcholine (chloride)]", "values": [{"measurement": "difference in excitability", "setting": "[1]", "result": 5.65}, {"measurement": "difference in startle response", "setting": "[2]", "result": 0.34}, {"measurement": "difference in activity during first hour", "setting": "[3]", "result": -8.36}, {"measurement": "difference in habituation to acoustic stimuli", "setting": "[4]", "result": 2.23}, {"measurement": "difference", "setting": "[5]", "result": -4.37}]}
{"smiles": "CCCc1nc(C)c2c(=O)nc(-c3cc(S(=O)(=O)N4CCN(CC)CC4)ccc3OCC)[nH]n12", "note": "[Vardenafil (hydrochloride hydrate)]", "values": [{"measurement": "difference in excitability", "setting": "[1]", "result": 4.29}, {"measurement": "difference in startle response", "setting": "[2]", "result": 1.36}, {"measurement": "difference in activity during first hour", "setting": "[3]", "result": 0.203}, {"measurement": "difference in habituation to acoustic stimuli", "setting": "[4]", "result": 5.85}, {"measurement": "difference", "setting": "[5]", "result": 12.9}]}
{"smiles": "C#C[C@]1(O)CC[C@H]2[C@@H]3CCC4=Cc5oncc5C[C@]4(C)[C@H]3CC[C@@]21C", "note": "[Danazol]", "values": [{"measurement": "difference in excitability", "setting": "[1]", "result": 6.6}, {"measurement": "difference in startle response", "setting": "[2]", "result": -7.24}, {"measurement": "difference in activity during first hour", "setting": "[3]", "result": -23.6}, {"measurement": "difference in habituation to acoustic stimuli", "setting": "[4]", "result": -10.4}, {"measurement": "difference", "setting": "[5]", "result": -17.8}]}
{"smiles": "Cc1ncc(CO)c(CO)c1O", "note": "[Pyridoxine]", "values": [{"measurement": "difference in excitability", "setting": "[1]", "result": -7.67}, {"measurement": "difference in startle response", "setting": "[2]", "result": 5.43}, {"measurement": "difference in activity during first hour", "setting": "[3]", "result": 7.49}, {"measurement": "difference in habituation to acoustic stimuli", "setting": "[4]", "result": 4.31}, {"measurement": "difference", "setting": "[5]", "result": 4.65}]}
{"smiles": "Nc1ccn(C[C@@H](CO)OCP(=O)(O)O)c(=O)n1", "note": "[Cidofovir]", "values": [{"measurement": "difference in excitability", "setting": "[1]", "result": -2.11}, {"measurement": "difference in startle response", "setting": "[2]", "result": -1.31}, {"measurement": "difference in activity during first hour", "setting": "[3]", "result": -7.68}, {"measurement": "difference in habituation to acoustic stimuli", "setting": "[4]", "result": -3.35}, {"measurement": "difference", "setting": "[5]", "result": -5.67}]}
{"smiles": "CO[C@@]1(NC(=O)C2SC(=C(C(N)=O)C(=O)O)S2)C(=O)N2C(C(=O)O)=C(CSc3nnnn3C)CS[C@@H]21", "note": "(stereo not given in full) [Cefotetan (sodium salt)]", "values": [{"measurement": "difference in excitability", "setting": "[1]", "result": -4.63}, {"measurement": "difference in startle response", "setting": "[2]", "result": 4.7}, {"measurement": "difference in activity during first hour", "setting": "[3]", "result": 10.3}, {"measurement": "difference in habituation to acoustic stimuli", "setting": "[4]", "result": 7.15}, {"measurement": "difference", "setting": "[5]", "result": -1.08}]}
{"smiles": "CN(C)CCC=C1c2ccccc2C=Cc2ccccc21", "note": "[Cyclobenzaprine (hydrochloride)]", "values": [{"measurement": "difference in excitability", "setting": "[1]", "result": 17.5}, {"measurement": "difference in startle response", "setting": "[2]", "result": -6.94}, {"measurement": "difference in activity during first hour", "setting": "[3]", "result": 6.26}, {"measurement": "difference in habituation to acoustic stimuli", "setting": "[4]", "result": -8.81}, {"measurement": "difference", "setting": "[5]", "result": 14.9}]}
{"smiles": "CCCCCN(C)CCC(O)(P(=O)(O)O)P(=O)(O)O", "note": "[Ibandronate (sodium hydrate)]", "values": [{"measurement": "difference in excitability", "setting": "[1]", "result": -4.51}, {"measurement": "difference in startle response", "setting": "[2]", "result": 1.53}, {"measurement": "difference in activity during first hour", "setting": "[3]", "result": -2.16}, {"measurement": "difference in habituation to acoustic stimuli", "setting": "[4]", "result": 7.06}, {"measurement": "difference", "setting": "[5]", "result": -0.0828}]}
{"smiles": "NC(N)=Nc1nc(CSCC/C(N)=N/S(N)(=O)=O)cs1", "note": "[Famotidine]", "values": [{"measurement": "difference in excitability", "setting": "[1]", "result": -2.4}, {"measurement": "difference in startle response", "setting": "[2]", "result": -1.19}, {"measurement": "difference in activity during first hour", "setting": "[3]", "result": -7.05}, {"measurement": "difference in habituation to acoustic stimuli", "setting": "[4]", "result": 6.6}, {"measurement": "difference", "setting": "[5]", "result": -3.11}]}
{"smiles": "CC(=O)OCC(=O)[C@@]12OC(C)(C)O[C@@H]1C[C@H]1[C@@H]3C[C@H](F)C4=CC(=O)C=C[C@]4(C)[C@@]3(F)[C@@H](O)C[C@@]12C", "note": "[Fluocinonide]", "values": [{"measurement": "difference in excitability", "setting": "[1]", "result": 0.338}, {"measurement": "difference in startle response", "setting": "[2]", "result": 2.99}, {"measurement": "difference in activity during first hour", "setting": "[3]", "result": -1.35}, {"measurement": "difference in habituation to acoustic stimuli", "setting": "[4]", "result": -2.83}, {"measurement": "difference", "setting": "[5]", "result": 0.257}]}
{"smiles": "Cc1cc(C)cc(OCC2CNC(=O)O2)c1", "note": "(stereo not given) [Metaxalone]", "values": [{"measurement": "difference in excitability", "setting": "[1]", "result": 8.24}, {"measurement": "difference in startle response", "setting": "[2]", "result": -0.153}, {"measurement": "difference in activity during first hour", "setting": "[3]", "result": 0.609}, {"measurement": "difference in habituation to acoustic stimuli", "setting": "[4]", "result": 5.03}, {"measurement": "difference", "setting": "[5]", "result": 10.1}]}
